# Laboratory results: ChEMBL document CHEMBL1201862, “PubChem BioAssay data set” (2004)
# Out of some 350,000 compounds screened, about 31,000 (8.9%) were called active. Not shown: some 15% with an inconclusive outcome. No cut-off for these calls is given here. The sample as a whole holds a higher share of actives than the screen did.
# Target: T1, Histone-lysine N-methyltransferase EHMT2 (Homo sapiens) (UniProt Q96KQ7)
# T1 sequence (whole entry): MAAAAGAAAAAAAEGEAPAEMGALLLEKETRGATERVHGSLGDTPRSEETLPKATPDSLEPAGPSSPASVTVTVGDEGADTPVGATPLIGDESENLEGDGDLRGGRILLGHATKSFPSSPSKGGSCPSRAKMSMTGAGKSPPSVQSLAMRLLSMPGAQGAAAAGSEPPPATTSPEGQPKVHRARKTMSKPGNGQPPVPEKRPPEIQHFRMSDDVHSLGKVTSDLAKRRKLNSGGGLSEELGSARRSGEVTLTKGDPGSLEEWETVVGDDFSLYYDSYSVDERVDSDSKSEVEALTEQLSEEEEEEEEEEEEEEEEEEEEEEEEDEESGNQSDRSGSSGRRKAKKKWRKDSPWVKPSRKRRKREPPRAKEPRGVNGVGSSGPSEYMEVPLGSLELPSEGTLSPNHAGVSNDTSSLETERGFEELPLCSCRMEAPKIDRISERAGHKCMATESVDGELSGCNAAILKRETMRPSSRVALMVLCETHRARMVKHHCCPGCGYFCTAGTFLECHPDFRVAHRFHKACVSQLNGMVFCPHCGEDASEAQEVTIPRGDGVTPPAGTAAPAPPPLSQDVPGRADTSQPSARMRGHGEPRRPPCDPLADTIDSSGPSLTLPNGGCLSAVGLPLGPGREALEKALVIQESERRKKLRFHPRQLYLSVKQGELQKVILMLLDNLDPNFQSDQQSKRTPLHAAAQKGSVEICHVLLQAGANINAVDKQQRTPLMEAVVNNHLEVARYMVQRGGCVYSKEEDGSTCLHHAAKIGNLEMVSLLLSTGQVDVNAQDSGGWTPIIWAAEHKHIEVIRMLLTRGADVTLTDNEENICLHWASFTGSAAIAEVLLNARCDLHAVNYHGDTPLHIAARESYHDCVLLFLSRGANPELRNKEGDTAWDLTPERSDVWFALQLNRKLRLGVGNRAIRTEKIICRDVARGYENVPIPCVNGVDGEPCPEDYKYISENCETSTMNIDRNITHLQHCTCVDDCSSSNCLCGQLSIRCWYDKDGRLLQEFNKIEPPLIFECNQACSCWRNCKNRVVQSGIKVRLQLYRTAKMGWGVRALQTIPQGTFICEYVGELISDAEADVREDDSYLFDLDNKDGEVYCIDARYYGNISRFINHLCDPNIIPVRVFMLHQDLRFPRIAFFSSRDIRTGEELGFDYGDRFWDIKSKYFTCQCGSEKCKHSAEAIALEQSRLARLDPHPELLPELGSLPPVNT
# Assay: qHTS Assay for Inhibitors of Histone Lysine Methyltransferase G9a. [Related pubchem assays (depositor defined):AID504404]
# Type: functional
row,Structure (SMILES),Potency
1,Cl[Te]1(Cl)OCCO1,7.94 µM (active)
